Measured potencies and affinities stand elsewhere. Results filed as inconclusive are left out. Calls of active or inactive are those of the source. Unless noted, how the calls were made is not given here.
Key:
[1] = cytotoxicity in PAX8-dependent RMG-1 cells, dose response, cell-based, cherry-pick (AID 687029;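 active means signal drop whose fitted half-maximal concentration is at most twice the top valid dose, in every test run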;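 further: cells exposed to compound for 96 hours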); details: RMG-1 viability, CellTiterGlo ATP luminescence, 96 h; series mostly up to 35 µM
[2] = inhibitors of CMV-promoter luciferase reporter, dose response, counter-screen for Pax8 inhibitor project, cell-based, HEK293, luminescence, dry powder (AID 743020;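 active means signal-lowering compounds whose fitted half-maximal concentration is at or below twice the top tested dose in every run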;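 further: HEK293 cells stably expressing the CMV luciferase reporter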); details: SteadyGlo luminescence, 24 h; series mostly up to 35 µM
[3] = non-specific cell cytotoxicity, dose response, cytotoxicity control for PAX8 inhibitor project, plate reader, dry powder samples (AID 743021); details: cell line, non-specific cytotoxicity counter-screen; series mostly up to 35 µM
[4] = IGROV1 ovarian cancer cell cytotoxicity, dose response, PAX8 inhibitor project, plate reader, dry powder samples (AID 743043); details: series mostly up to 35 µM;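 further: more negative means fewer viable cells or more cytotoxicity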
[5] = NIH:OVCAR-3 ovarian cancer cell cytotoxicity, dose response, PAX8 inhibitor project, plate reader, dry powder samples (AID 743044); details: NIH:OVCAR-3 ovarian cancer cell viability; max activity: at 35 µM, stronger effect = lower value unless noted; series mostly up to 50 µM
[6] = IOSE-T80 ovarian epithelial cell cytotoxicity, dose response, cytotoxicity control for PAX8 inhibitor project, plate reader, dry powder samples (AID 743045); details: IOSE-T80 ovarian epithelial cells; series mostly up to 35 µM;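 further: 0% = neutral control median and -100% = positive control median; more negative values mean more cell killing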
[7] = A2780 ovarian cancer cell cytotoxicity, dose response, cytotoxicity control, plate reader, dry powder samples (AID 743046); details: series mostly up to 35 µM;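 further: 0% = neutral control wells and -100% = cytotoxic reference compound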
[8] = cytotoxicity in OVCAR8 ovarian cancer cells, dose response, PAX8 project, cell-based, plate reader, dry powder samples (AID 743197); details: series mostly up to 35 µM

Measured: max activity

CCOC(=O)/C=C/C(=O)Nc1cc(S(=O)(=O)Nc2ccc(OC)cc2)ccc1N1CCOCC1
inactive: [1] | [2] | [3]

Oc1ccc(C[C@H]2CN([C@@H](Cc3ccc(O)cc3)CN3CCC[C@@H]3CN3C(=S)NC[C@@H]3Cc3ccccc3)C(=S)N2CC2CCCCCC2)cc1
inactive: [1] | [2] | [3]

CC(C)=CCNc1ncnc2c1c(C#N)cn2C1OC(CO)C(O)C1O (stereo unspecified)
inactive: [1] | [2] | [3]

C[n+]1c2n(c3ccccc31)N=C(c1cc(C(C)(C)C)c(O)c(C(C)(C)C)c1)CS2
inactive: [1] | [2] | [3]

O=C(Nc1cc(S(=O)(=O)N2CCCCC2)ccc1Cl)c1ccccc1NS(=O)(=O)c1ccc(F)cc1
inactive: [1] | [2] | [3]

CCCCCc1c(-c2ccccc2OC)ncn1CCc1ccccc1OC
inactive: [1] | [2] | [3]

CCCCn1c(N)c(N(CCC(C)C)C(=O)COC(=O)c2ccc([N+](=O)[O-])s2)c(=O)[nH]c1=O
inactive: [1] | [2] | [3]

N#Cc1ccc(-c2ccc([C@@H]3[C@@H]4CN(S(=O)(=O)c5ccc(-c6ccccc6)cc5)C[C@H]3N4)cc2)cc1
inactive: [1] | [2] | [3]

Cc1ccc(S(=O)(=O)NCc2ccc(C(=O)N3CCN(c4ccc([N+](=O)[O-])cc4)CC3)cc2)cc1
inactive: [1] | [2] | [3]

C=C1C(=O)[C@@]23[C@H](O)C[C@@H]4C(C)(C)CC[C@H](O)[C@]4(C)[C@@H]2C[C@H](O)[C@@H]1[C@H]3O
inactive: [1] | [2] | [3]

C=C1C(=O)O[C@@H]2[C@H]1[C@@H](OC(=O)/C(C)=C/C)C/C(C)=C\C(=O)/C=C(\C)[C@@H]2O
inactive: [1] | [2] | [3]

Cn1nnnc1Sc1ncnc2scc(-c3ccc[nH]3)c12
inactive: [1] | [2] | [3]

Cc1ccc(C(=O)c2cc([N+](=O)[O-])ccc2N2CCCCC2)c(C)c1
inactive: [1] | [2] | [3]

C=C1C(=O)[C@]23C[C@H]1CC[C@H]2[C@]1(C)[C@@H](OC(C)=O)CC[C@@](C)(C(=O)O)[C@H]1C[C@@H]3O
inactive: [1] | [2] | [3]

O=C1[C@@H]2Cc3c([nH]c4ccccc34)C(c3cccc(Br)c3)N2C(=O)CN1C1CCN(Cc2ccccc2)CC1 (stereo partly specified)
inactive: [1] | [2] | [3]

COc1cccc(-c2nc(CS(=O)(=O)CC(=O)NCCCN3CC(C)CC(C)C3)c(C)o2)c1 (stereo unspecified)
inactive: [1] | [2] | [3]

COc1ccc(OC)c2sc(N(CCCN(C)C)C(=O)CCS(=O)(=O)c3ccccc3)nc12
inactive: [1] | [2] | [3]

COc1cccc(-c2cnc3c(NC=O)cc(-c4ccc(OC)cc4OC)cn23)c1
inactive: [1] | [2] | [3]

CSc1ccc(COC(=O)c2cc([N+](=O)[O-])ccc2N2CCOCC2)cc1
inactive: [1] | [2] | [3]

O=S(=O)(Nc1cccc(-c2cn3cccnc3n2)c1)c1ccc(Cl)cc1
inactive: [1] | [2] | [3]

CCOC(=O)C1=CN(Cc2cccc(-c3cccnc3)c2)S(=O)(=O)N(C)C1C (stereo unspecified)
inactive: [1] | [2] | [3]

CN1C(=O)/C(=C\C(=O)c2cccs2)c2ccccc21
inactive: [1] | [2] | [3]

CCn1c2ccccc2c2cc(NC(=O)c3cc(OC)cc(OC)c3)ccc21
inactive: [1] | [2] | [3]

Cc1cc(C)n(-c2nc(NCCN(C)C)c3c4c(sc3n2)CCCC4)n1
inactive: [1] | [2] | [3]

CC(C)C(=O)N1CCN(c2ccc(NC(=O)c3ccc([N+](=O)[O-])o3)cc2Cl)CC1
inactive: [1] | [2] | [3]

O=C(N/N=C/c1c[nH]c2ccccc12)c1[nH]c2ccc(Br)cc2c1-c1ccccc1
inactive: [1] | [2] | [3]

C[C@H](NC(=O)c1ccco1)C(=O)Nc1cccc([N+](=O)[O-])c1
inactive: [1] | [2] | [3]

C[C@H](CO)N1C[C@H](C)[C@H](CN(C)Cc2ccc(-c3ccccc3)cc2)Oc2ccc(NS(=O)(=O)c3ccc(F)cc3)cc2CC1=O
inactive: [1] | [2] | [3] | [4] | [5] -42.4% | [6] | [7]

CCCCCc1cc(=O)oc2c(C(CCN3CCCCC3)c3ccc4c(c3)OCO4)c(OC)cc(OC)c12 (stereo unspecified)
inactive: [1] | [2] | [3]

COc1ccc(S(=O)(=O)Nc2ccc3c(c2)CC(=O)N([C@@H](C)CO)C[C@@H](C)[C@@H](CN(C)Cc2ccc(-c4ccccc4)cc2)O3)cc1
inactive: [1] | [2] | [3] | [4] | [6]

O=C(Nc1ccc(C(F)(F)F)cc1)Nc1ccc2c(c1)[C@H]1C[C@H](CC(=O)N3CCc4ccccc4C3)O[C@H](CO)[C@H]1O2
inactive: [1] | [2] | [3] | [4] | [5] 20.8% [at 0.5 µM, stronger effect = lower value] | [6] | [8]

O=C(NC(Nc1nc2ccc([N+](=O)[O-])cc2s1)(C(F)(F)F)C(F)(F)F)c1cccnc1
inactive: [1] | [2] | [3]

CCC(=O)N1CCN(c2ccc(NC(=O)c3ccc([N+](=O)[O-])o3)cc2)CC1
inactive: [1] | [2] | [3]

C[C@@H]1CN([C@H](C)CO)C(=O)c2cc(NC(=O)Nc3ccc(C(F)(F)F)cc3)ccc2O[C@@H](C)CCCCO[C@H]1CN(C)Cc1ccccc1
inactive: [1] | [2] | [3] | [4] | [5] 12% [at 30 µM, stronger effect = lower value] | [6] | [7] | [8]

COc1ccc(C(=O)CN2C(=O)c3ccccc3S2(=O)=O)cc1
inactive: [1] | [2] | [3]

Cc1cc(C(=O)Nc2cccc3c2O[C@H](CN(C)Cc2ccc(Oc4ccccc4)cc2)[C@@H](C)CN([C@H](C)CO)C3=O)n(C)n1
inactive: [1] | [2] | [3] | [4] | [5] -26.8% [at 16 µM, stronger effect = lower value] | [6] | [7]

Cn1nnnc1Sc1ncnc2scc(-c3ccc([N+](=O)[O-])cc3)c12
inactive: [1] | [2] | [3]

Cc1ccc(S(=O)(=O)Nc2ccc3c(c2)C(=O)N([C@@H](C)CO)C[C@@H](C)[C@@H](CN(C)S(=O)(=O)c2ccc(Cl)cc2)OCCCC[C@@H](C)O3)cc1
inactive: [1] | [2] | [3] | [4] | [5] -15% | [6] | [8]

CCCCn1c(=O)[nH]c(=O)c2c1nc(Cn1ncc(Cl)c(Cl)c1=O)n2CCC
inactive: [1] | [2] | [3]

C[C@@H]1CN([C@@H](C)CO)S(=O)(=O)c2ccc(C#Cc3ccc(F)cc3)cc2O[C@@H]1CN(C)C(=O)NC1CCCCC1
inactive: [1] | [2] | [3] | [4] | [5] 23.4% [at 1 µM, stronger effect = lower value] | [6] | [7] | [8]

O=C1/C(=C/c2ccccc2)SC(=S)N1CC(=O)N1CCCCC1c1cccnc1 (stereo unspecified)
not listed: [8]
inactive: all other assays above

COc1ccc(-c2ccc3c(c2)[C@@H]2[C@@H](CCN2C(=O)NC2CCCCC2)[C@H](CO)N3C)cc1
inactive: [1] | [2] | [3] | [4]

C[C@@H]1CN([C@@H](C)CO)C(=O)c2cc(NC(=O)Nc3ccc(C(F)(F)F)cc3)ccc2O[C@@H](C)CCCCO[C@@H]1CN(C)CC1CCCCC1
inactive: [1] | [2] | [3] | [4] | [5] 15.9% | [6] | [7] | [8]

O=C(Nc1cccc(Cl)c1)Nc1nnc(CSCCOc2ccc(Cl)cc2)s1
inactive: [1] | [2] | [3] | [4]

C[C@H](CO)N1C[C@H](C)[C@@H](CN(C)Cc2ccc(Cl)c(Cl)c2)Oc2ccc(NC(=O)Nc3ccc(F)cc3)cc2CC1=O
inactive: [1] | [2] | [3] | [4] | [5] -44% | [6]

Cc1ccc(S(=O)(=O)Nc2cccc3c2O[C@@H](CN(C)Cc2ccc(Oc4ccccc4)cc2)[C@@H](C)CN([C@H](C)CO)C3=O)cc1
inactive: [1] | [2] | [3] | [4] | [5] 15.8% [at 1 µM, stronger effect = lower value] | [6] | [7] | [8]

COc1ccc(S(=O)(=O)Nc2ccc3c(c2)C(=O)N([C@H](C)CO)C[C@H](C)[C@@H](CN(C)Cc2ccc(Cl)c(Cl)c2)OCCCC[C@@H](C)O3)cc1
inactive: [1] | [2] | [3] | [4] | [5] -37.4% [at 8 µM, stronger effect = lower value] | [6] | [7] | [8]

COC(=O)[C@]12CCCCC=C1N(Cc1cccc3ccccc13)C(=O)[C@H](CC(=O)N1CCN(C(=O)c3ccco3)CC1)C2
inactive: [1] | [2] | [3]
